Compounds without any hit were thinned out: in the full panel of roughly 83,000, 20% have a hit.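 Cell lines were cultured in 96-well plates, exposed to a single compound concentration, and assessed for percent growth 48 hours later.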 Values without a mark were called inactive. The source made the active and inactive calls.

The subject of this experiment is MCF7 breast. Description: NCI-60 one-dose screen, 48 h (100 = growth as untreated, 0 = no growth, -100 = all killed). As to conditions: 10 µM unless noted. On the procedure: Growth inhibition of the MCF7 human tumor cell line is measured as a screen for anti-cancer activity. Cells are grown in 96 well plates and exposed to the test compound for 48 hours. Compounds are tested at a single concentration, which is 10^-5 M for most compounds. The reported endpoint is percent growth (GI% or GIPRCNT), where numbers from 0 - 100% represent growth inhibition, and numbers from -100% - 0 represent cell death. For example, a value of 40 represents 60% growth inhibition. A value of 0 means no net growth occurred over the course of the experiment. A value of -40 indicates 40% of cells at the beginning of the experiment died by the end of the experiment. A value of -100 means all cells are dead at the end of the experiment.
NCI-60 Human Tumor Cell Lines Screen was performed using the standard one-dose NCI protocol, which is described in more detail at https://dtp.cancer.gov/discovery_development/nci-60/default.htm.
Compounds with GIPRCNT values below 10 were considered active. Activity score was based on GIPRCNT using the following formula: […]
Score is 0 for GIPRCNT values of 100 or above, 50 for GIPRCNT values of 0, and 100 for GIPRCNT values of -100.
`CN(C)c1nc(N)nc(Cn2c(-c3nonc3N)nc3ccccc32)n1`: the growth was 66.5%. In the case of `Cc1nn(-c2ccc(Br)cc2)c2nc3c(nc12)C(=O)C(=O)c1ccccc1-3`, the growth was 67.3%. With `CC(=O)c1nc2ccccc2n1CCn1cc(CC(N)C(=O)O)c2ccccc21` (stereo not given) the figure was 75.3%; with `Cc1cc(C)n2nc(SCC(=O)Nc3sc4c(c3C(N)=O)CCC4)nc2n1`, 107%. Take `O=C(CCc1nnc(SCc2ccccc2)s1)c1nc2ccccc2[nH]1`: the growth is 92.1%.

For `Nc1nonc1-c1nc2ccccc2n1CC(=O)Nc1ccc2c(c1)COC2=O`, the growth is 73.8%. With `O=c1cc(-c2cccnc2)oc2c1ccc1ccccc12` the figure was 73.6%; with `CCN(CC)CCCNCCCNc1cc(OC)cc2cccnc12`, -46.8% (active); with `O=C(CSCC(=O)N/N=C/c1ccccc1O)N/N=C\c1ccccc1O`, 19.5%. With `COc1ccc(-c2csc(NC(=O)c3cc(O)c(O)c(O)c3)n2)cc1` the figure was 60.6%.

Turning to `CCCCCCCCCCCCCCCCCC1=NC(C)(C)CN1CCO`, the growth was -59.5% (active). With `C=C1CC[C@@H]2[C@](C)(COC(C)=O)[C@H](OC(C)=O)CC[C@@]2(C)[C@@H]1CC(Nc1ccc(S(=O)(=O)Nc2cc(C)on2)cc1)C1=CCOC1=O` (stereo not given in full) the figure was 12.3%; with `O=C(Nc1ccc(OCc2nnc(-c3ccccc3)o2)c(F)c1)Nc1ccc(Cl)c(C(F)(F)F)c1`, 8.14% (active). With `CN1C(=O)C(=Cc2cn(Cc3ccccc3)c3ccc(Br)cc23)C(=O)N(C)C1=O`, the growth was 87%. Next, `CCOc1ccccc1C(=O)OCC(=O)Nc1cccc(S(=O)(=O)N(C)C)c1`: 102%.

`O=C1C[C@@H]2/C(=C(O)\C=C\c3ccccc3)C(=O)C=C[C@@H]2O1`: the growth is 6.03% (active). Next, `COc1cc(C(=O)/C=C/c2cccnc2Nc2ccccc2)cc(OC)c1OC`: -73% (active); `CCCCCCCC/C=C/CCCCCCCC1=NC(C)(C)CN1CC(C)O` (stereo not given): 17.1%; `COc1ccc(Cn2c(NCCCN(C)C)nc(=O)n(Cc3ccc(F)cc3)c2=O)cc1`: 87.9%. Next, `COc1cc(/C=C2\COc3ccc(O)cc3C2=O)cc(OC)c1`: 8.22% (active); `O=C(Nc1cccc(-n2cc(-c3ccncc3)c(-c3ccc(O)c(Cl)c3)n2)c1)Nc1ccc(Cl)c(C(F)(F)F)c1`: -7.24% (active). Regarding `COc1ccc(-c2cc(Cc3cccs3)c(=O)n(Cn3ccc4ccccc43)n2)cc1`, the growth was 95.2%.

Take `COc1cccc(-c2nnc(N)o2)c1`: the growth is 101%. With `COc1cc(Oc2cc(-c3cccnc3)ccc2NC(=O)Nc2ccc(F)cc2F)cc(OC)c1OC` the figure was 94.2%; with `O=[N+]([O-])c1ccc(N/N=C\c2ccccc2[N+](=O)[O-])nc1`, 88.8%; with `O=C(Nc1cccc2ccccc12)c1cc2c(cc1Br)OCO2`, 79.9%. Next, `COc1ccc2c(c1)nc(N)c1c3cc(OC)c(OC)cc3cn21`: 17.5%; `CC(O)c1nc2c(c(=O)n(C)c(=O)n2C)n1C` (stereo not given): 102%; `NC(=O)N/N=C/c1ccc(Br)o1`: 95.4%. With `COc1cc(/C=C/c2nnc(-c3cc(-c4ccccc4)n[nH]3)o2)cc(OC)c1OC` the figure was 92%. For the compound `CCn1c2ccccc2c2ccc(C(C)=O)cc21`, the growth is 102%. Next, `COc1cc(C2CC(=O)Nc3c2cc(Br)c2ccccc32)cc(Br)c1OC` (stereo not given): 17.3%; `CC(=O)NC1(C(=O)O)CCCC1`: 97.8%; `O=C(NCCCO)c1cc(Cl)ccc1O`: 18.9%. Next, `CCC(C)CC(CC)NCCN1CCN(C(CC)CC(C)CC)C1=S` (stereo not given): -60.9% (active). Next, `COc1ccc(/C=C2\COc3ccc(O)c(O)c3C2=O)cc1OC`: 13%. For the compound `CCCCC(C#N)C(N)=O` (stereo not given), the growth is 97.7%.

With `Nc1nc(N)c([N+](=O)[O-])c(=O)[nH]1`, the growth is 88.6%.

For `COC(=O)[C@]12CC[C@@H](C)[C@H](C)[C@@H]1C1=CC[C@@H]3[C@@]4(C)C=C(O)C(=O)[C@@]5(C)COC(=C54)C[C@@]3(C)[C@]1(C)CC2`, the growth is -70.5% (active).

Turning to `Cc1cc(NCCCNc2ccnc3cc(Cl)ccc23)nc(N2CCN(C)CC2)n1`, the growth was 33.1%.

The record behind these values is PubChem BioAssay (NCI).
